Activity calls are given as the source filed them. The rule behind the calls is not given here.

For the assay, the system named is Aerobactin synthetase IucA (Klebsiella pneumoniae hvKP1). In words: IucA enzyme inhibition, primary screen, biochemical, Spectrum library (AID 1346200).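 Note: 100% = wells without compound and 0% = wells lacking enzyme.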 The note with it: malachite green pyrophosphate, A620, at 8 µM, active compounds read low.
Turning to `N[C@@H]1[C@@H](O)[C@H](O)[C@@H](CO)O[C@H]1O`, the activity remaining is 80.8% (inactive).
The same measure for `CC(=O)Oc1cc(OC(C)=O)c2c(c1)O[C@H](c1ccc(OC(C)=O)c(OC(C)=O)c1)[C@@H](OC(C)=O)C2`: 98% (inactive); for `CC(C)(O)[C@@H]1Cc2cc3ccc(=O)oc3cc2O1`: 113% (inactive); for `COc1cc([C@@H]2c3cc4c(cc3C(O[C@@H]3O[C@@H]5CO[C@@H](c6cccs6)OC5[C@H](O)[C@H]3O)C3COC(=O)[C@@H]32)OCO4)cc(OC)c1O` (some centres undefined): 92.9% (inactive).
Consider `C/C=C(/C)C(=O)O[C@@H]1[C@H](OC(C)=O)[C@@]2(CO)C(CC1(C)C)C1=CCC3[C@@]4(C)CC[C@H](O[C@@H]5O[C@H](C(=O)O)[C@@H](O[C@@H]6O[C@H](CO)[C@@H](O)[C@H](O)[C@H]6O)[C@H](O)[C@H]5O[C@@H]5O[C@H](CO)[C@@H](O)[C@H](O)[C@H]5O)[C@](C)(CO)C4CC[C@@]3(C)[C@]1(C)C[C@H]2O` (some centres undefined), for which the activity remaining was 119% (inactive).
As for `C[C@@H]1CC2C3CCC4=CC(=O)C=C[C@]4(C)[C@@]3(F)[C@@H](O)C[C@]2(C)[C@@]1(O)C(=O)COP(=O)(O)O` (some centres undefined), the activity remaining is 114% (inactive).
The same measure for `Cc1cc(C(C)(C)C)c(O)c(C(C)(C)C)c1`: 110% (inactive).
For the compound `C=C[C@H]1CN2CC[C@H]1C[C@@H]2[C@H](O)c1ccnc2ccc(OC)cc12`, the activity remaining was 112% (inactive).
Next, `CC[C@]12C=CCN3CC[C@@]4(c5ccc(OC)cc5N(C)C4[C@@](O)(C(=O)OC)[C@@H]1OC(C)=O)[C@@H]32` (some centres undefined): 112% (inactive).
